Assay results published in PubChem BioAssay AID1159580 (chemical genetic matrix, 2015).
“And” between values parts separate entries of the source, which are not always exact repeats. Identical values can stand only once. The whole screen tested about 5,500 compounds, of which about 2,000 (36%) were called active. About 18% were inconclusive and are not listed. Cut-off read from the data, not from the text of the source: active = normalized growth mostly below about 0.91 (no sharp cut-off); inconclusive = no clear call, values can overlap the other calls; inactive = mostly above about 0.92. The list shows a part of the results.

Assay: chemical genetic growth profiling, strain panel (AID 1159580);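 note: tested at 20 µM; growth read once vehicle control cultures reached saturation at 30 °C; 1 = growth at the plate median or of vehicle wells; lower values mean less growth of the strain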
Conditions: growth OD

Measured: normalized growth

CC(=O)O[C@@H]1CC[C@@]2(C)C(C[C@@H](OC(C)=O)[C@@]3(C)C4=CC(=O)O[C@@H](c5ccoc5)[C@]4(C)CCC23)C1(C)C (stereo partly drawn)
inactive: S. cerevisiae deletion strains, locus YBR021W, strain FUR4, hits give low values 1.01 | S. cerevisiae deletion strains, locus YBR229C, strain ROT2, hits give low values 1.01 | S. cerevisiae deletion strains, locus YCL029C, strain bik1, hits give low values 0.99 | S. cerevisiae deletion strains, locus YDL035C, strain GPR1, hits give low values 1.03 | S. cerevisiae deletion strains, locus YDL074C, strain BRE1, hits give low values 1 | S. cerevisiae deletion strains, locus YDL101C, strain DUN1, hits give low values 1.01 | S. cerevisiae deletion strains, locus YDL134C, strain PPH21, hits give low values 1.01 | S. cerevisiae deletion strains, locus YDL185W, strain tfp1, hits give low values 0.996 | S. cerevisiae deletion strains, locus YDL192W, strain arf1, hits give low values 1 | S. cerevisiae deletion strains, locus YDR101C, strain arx1, hits give low values 1 | S. cerevisiae deletion strains, locus YDR162C, strain NBP2, hits give low values 1.02 | S. cerevisiae deletion strains, locus YDR318W, strain mcm21, hits give low values 1 | S. cerevisiae deletion strains, locus YDR388W, hits give low values 1 | S. cerevisiae deletion strains, locus YDR502C, strain sam2, hits give low values 0.983 | S. cerevisiae deletion strains, locus YEL061C, strain CIN8, hits give low values 1.02 | S. cerevisiae deletion strains, locus YER110C, hits give low values 1 | S. cerevisiae deletion strains, locus YER155C, strain BEM2, hits give low values 1.02 | S. cerevisiae deletion strains, locus YER167W, strain BCK2, hits give low values 1.02 | S. cerevisiae deletion strains, locus YGL078C, strain dbp3, hits give low values 0.994 | S. cerevisiae deletion strains, locus YGL086W, strain mad1, hits give low values 1.02 | S. cerevisiae deletion strains, locus YGL248W, strain PDE1, hits give low values 0.999 | S. cerevisiae deletion strains, locus YGR135W, strain pre9, hits give low values 0.973 | S. cerevisiae deletion strains, locus YGR252W, strain gcn5, hits give low values 0.918 | S. cerevisiae deletion strains, locus YHR030C, strain SLT2, hits give low values 0.962 | S. cerevisiae deletion strains, locus YHR079C, strain IRE1 (second series), hits give low values 1 | S. cerevisiae deletion strains, locus YHR079C, strain IRE1, hits give low values 0.998 | S. cerevisiae deletion strains, locus YHR094C, strain hxt1, hits give low values 0.998 | S. cerevisiae deletion strains, locus YHR129C, strain ARP1, hits give low values 1.02 | S. cerevisiae deletion strains, locus YHR200W, strain rpn10, hits give low values 0.976 | S. cerevisiae deletion strains, locus YIL066C, strain RNR3, hits give low values 1.03 | S. cerevisiae deletion strains, locus YIL073C, strain SPO22, hits give low values 0.996 | S. cerevisiae deletion strains, locus YIL125W, strain kgd1, hits give low values 1 | S. cerevisiae deletion strains, locus YIR030C, strain dcg1, hits give low values 1 | S. cerevisiae deletion strains, locus YJL095W, strain BCK1, hits give low values 0.986 and 0.998 | S. cerevisiae deletion strains, locus YJL134W, strain LCB3, hits give low values 1.02 | S. cerevisiae deletion strains, locus YJL168C, strain set2, hits give low values 1 | S. cerevisiae deletion strains, locus YJL187C, strain SWE1 (second series), hits give low values 1 | S. cerevisiae deletion strains, locus YJR066W, strain TOR1, hits give low values 0.918 | S. cerevisiae deletion strains, locus YKL009W, strain mrt4, hits give low values 1.05 | S. cerevisiae deletion strains, locus YKL068W, hits give low values 1 | S. cerevisiae deletion strains, locus YKL085W, strain MDH1 (second series), hits give low values 1.03 | S. cerevisiae deletion strains, locus YKL085W, strain MDH1, hits give low values 1.03 | S. cerevisiae deletion strains, locus YKL190W, strain CNB1, hits give low values 1.02 | S. cerevisiae deletion strains, locus YKR001C, strain vps1, hits give low values 0.998 | S. cerevisiae deletion strains, locus YLR039C, strain RIC1, hits give low values 1.04 | S. cerevisiae deletion strains, locus YLR058C, strain SHM2, hits give low values 1.01 | S. cerevisiae deletion strains, locus YLR102C, strain apc9, hits give low values 0.998 | S. cerevisiae deletion strains, locus YLR113W, strain HOG1, hits give low values 0.981 | S. cerevisiae deletion strains, locus YLR268W, strain sec22, hits give low values 0.99 | S. cerevisiae deletion strains, locus YLR371W, strain rom2, hits give low values 1.01 | S. cerevisiae deletion strains, locus YLR418C, strain cdc73, hits give low values 0.909 | S. cerevisiae deletion strains, locus YML016C, strain PPZ1, hits give low values 1.02 | S. cerevisiae deletion strains, locus YML032C, strain rad52, hits give low values 1 | S. cerevisiae deletion strains, locus YML124C, strain tub3, hits give low values 0.999 | S. cerevisiae deletion strains, locus YMR078C, strain ctf18, hits give low values 1.01 | S. cerevisiae deletion strains, locus YMR223W, strain ubp8, hits give low values 0.988 | S. cerevisiae deletion strains, locus YMR307W, strain GAS1, hits give low values 0.953 | S. cerevisiae deletion strains, locus YNL067W, strain RPL9B, hits give low values 1 | S. cerevisiae deletion strains, locus YNL183C, strain NPR1, hits give low values 0.931 | S. cerevisiae deletion strains, locus YNL233W, strain BNI4, hits give low values 0.993 | S. cerevisiae deletion strains, locus YNL250W, strain rad50, hits give low values 0.992 | S. cerevisiae deletion strains, locus YNL271C, strain bni1, hits give low values 1 | S. cerevisiae deletion strains, locus YNL298W, strain CLA4, hits give low values 0.989 | S. cerevisiae deletion strains, locus YNL307C, strain MCK1, hits give low values 0.993 | S. cerevisiae deletion strains, locus YNR052C, strain pop2, hits give low values 0.993 | S. cerevisiae deletion strains, locus YOL006C, strain TOP1, hits give low values 0.986 | S. cerevisiae deletion strains, locus YOL012C, strain htz1 0.707 | S. cerevisiae deletion strains, locus YOL147C, strain pex11, hits give low values 1 | S. cerevisiae deletion strains, locus YOR061W, strain CKA2, hits give low values 1.02 | S. cerevisiae deletion strains, locus YOR069W, strain VPS5, hits give low values 1.02 | S. cerevisiae deletion strains, locus YOR136W, strain idh2, hits give low values 0.996 | S. cerevisiae deletion strains, locus YOR144C, strain elg1, hits give low values 1.01 | S. cerevisiae deletion strains, locus YOR184W, strain ser1, hits give low values 1.01 | S. cerevisiae deletion strains, locus YOR231W, strain MKK1, hits give low values 0.999 | S. cerevisiae deletion strains, locus YOR316C, strain cot1, hits give low values 0.999 | S. cerevisiae deletion strains, locus YPL055C, strain LGE1, hits give low values 0.997 | S. cerevisiae deletion strains, locus YPL256C, strain CLN2, hits give low values 0.973 | S. cerevisiae deletion strains, locus YPR119W, strain clb2, hits give low values 1 | S. cerevisiae deletion strains, locus YPR141C, strain kar3, hits give low values 0.993 | S. cerevisiae deletion strains, locus YPR163C, strain tif3, hits give low values 0.988 | S. cerevisiae deletion strains, locus YPR167C, strain met16, hits give low values 0.995 | S. cerevisiae deletion strains, strain wtn01, hits give low values 0.986 | S. cerevisiae strains, strain wild type, hits give low values 1.02
